The source of these data is PubChem BioAssay (EPA / NIEHS).

What is called AC50 is the midpoint of the concentration-response curve, whichever way the signal moves.

Active and inactive are the calls of the source. How the source made its calls: active means hit-call score of the fitted dose curve at least 0.9, where 1 is the maximum; inactive means score below 0.9.

Read-out in this assay: Thyroid Hormone Responsive (THRSP), THRSP (gene 7069)
The experiment in a line: LTEA_HepaRG_THRSP: Life Technologies and Expression Analysis (LTEA) Assay for Thyroid Hormone Responsive (THRSP) using HepaRG (AID 2283536). Particulars: mRNA level, 48 h; actives raise or lower the signal. On the procedure: LTEA_HepaRG is a cell based, multiplexed-readout assay that uses HepaRG, a human liver cell line, with measurements taken at 48 hours after chemical dosing on a 96-well plate.LTEA_HepaRG_THRSP is one of 102 assay component(s) measured in the LTEA HepaRG cell culture assay. It is a marker of NR mediated metabolism.Data from the assay component LTEA_HepaRG_THRSP was analyzed into 1 endpoint. This assay endpoint, LTEA_HepaRG_THRSP, was analyzed with bidirectional fitting relative to DMSO as the negative control and baseline of activity. Using a type of inducible reporter, measures of mRNA induction for gain or loss-of-signal activity can be used to understand regulation of transcription factor activity. To generalize the intended target to other relatable targets, this assay endpoint is annotated to the growth factor intended target family, where the subfamily is NR mediated metabolism.
A total of 1060 chemcials from the ToxCast library were tested in eight-point concentration-response experiments. Cell culture and cytotoxicity assays were conducted at Thermo Fisher Scientific's Custom Services facility (Madison, WI). A single lot of human HepaRG cells (Thermo Fisher Scientific, Frederick, MD) was used for the cell culture experiments. 96-well format collagen type I coated plates of human HepaRG cells were prepared using established methods. Briefly, cryopreserved HepaRG cells were thawed, plated at a density of approximately 100,000 cells/well in HepaRG Thaw, Plate, and General Purpose media (HPRG770, Thermo Fisher Scientific), and incubated for 48 hours. 0.5% DMSO was selected as vehicle control to balance the requisite need of DMSO in HepaRG cultures to maintain differentiation (for example, baseline metabolism, proportions of hepatocytes vs. cholangiocytes), while enabling further hepatic receptor pathway activation (for example, PXR and CAR) in response to chemical exposure. 48 hours after plating, the culture medium was replaced with HepaRG Serum-Free Incudtion Media. Cells were exposed to each test chemical in duplicate and maintained in CO2 incubators for another 48 hours. Chemical plates were thawed to room temperature and 200x concentrations of treatment groups were prepared. 8-point conentration-reponse curves were made with the highest exposure at 100 uM, followed by half-log dilutions, all in 0.5% DMSO. Each test plate contained variouse controls, induction positive controls (1mM phenobarbital), cytotoxicity positive controls ([…] aflatoxin B1), vehicle controls (0.5% DMSO), and total lysis controls (0.5% DMSO). Cell morphology images were taken using an Essen IncuCyte FLR automated microscope, with six 96-well plates imaged in about 24 minutes. Images were captured and exported and JPEG files. Spent culture media was transfered to black-well plates for the LDH assay, and remaining media was sorted at -80 C for later use. Cells were treated with RLT buffer and frozen until shipped for gene expression analysis. Total RNA was isolated from the cell suspension in 75 uL of Buffer RLT (Qiagen, Germantown, MD 20874) by Quintiles/Expression Analysis (Durham, NC) using a custom isolation procedure. Total RNA from each plate well was transferred to a preamplification plate. Fluidigm's 96.96 Dynamic ArrayTM (Fluidigm, Amsterdam, the Netherlands) technology was used for gene expression analyses by quantitative reverse transcription polymerase chain reaction (qRT-PCR, performed by Quintiles/Expression Analysis, Durham, NC)89. Standard TaqManTM Assays (Applied Biosystems/ThermoFisher Scientific, Foster City, CA) were used to assess the expression of 93 genes selected based on their selectivity and sensitivity to important hepatic receptors known to be modulated by environmental chemicals; importance in human hepatocyte functionality; and hepatotoxicity. […]
On to `CC(C)=CCCC(C)=CC=O`, for which the compound was called inactive.

`Oc1ccc2c(c1)-c1ccccc1C2`: the AC50 is 13.9 µM (active).

As for `O=c1n(CC2CO2)c(=O)n(CC2CO2)c(=O)n1CC1CO1` (stereo not given), the compound was classed as inactive.

As to `CC(C)=CCC/C(C)=C\CO`, the result was inactive.

As to `O=C(O)c1cccc(Oc2ccccc2)c1`, the compound was called inactive.

`Cc1ccc(N)cc1O`: the AC50 is 25.2 µM (active).

As to `COc1ccc(-n2nc(C(F)F)cc2-c2ccc(S(C)=O)cc2)cc1` (stereo not given), the compound was called inactive.

As for `CCOC(=O)CC(CC(=O)OCC)(OC(C)=O)C(=O)OCC`, the outcome was inactive.

As to `Cc1c(-c2cccnc2)c2ccccc2n1CCCCC(=O)O`, the compound was classed as inactive.

Turning to `CC(=O)c1ccc2c(c1)[C@H](NC(=O)c1ccc(F)cc1)[C@@H](O)C(C)(C)O2`, the compound was classed as inactive.

As for `Cc1ccc(S(=O)(=O)O)cc1C`, the result was inactive.

For `COc1ccc2sc(C(=O)Nc3nnn[nH]3)c(OC(C)C)c2c1`, the AC50 is 50 µM (active).

For the compound `CNS(=O)(=O)c1cc(C(=O)N2CCC(CCN3C4CCC3CC(n3c(C)nc5ccccc53)C4)(c3cccc(F)c3)CC2)c(Cl)cc1F` (stereo not given), the outcome was inactive.

For the compound `Cn1cnc([N+](=O)[O-])c1Sc1ncnc2nc[nH]c12`, the AC50 is 10.7 µM (active).

In the case of `Nc1nc2ncc(CNc3ccc(C(=O)N[C@@H](CCC(=O)O)C(=O)O)cc3)nc2c(=O)[nH]1`, the compound was called inactive.

As to `CC(=O)OCCC(C)C`, the compound was called inactive.

In the case of `CN(C)c1ccc(Cc2ccc(N(C)C)cc2)cc1`, the AC50 was 19.5 µM (active).

Consider `CC(C)c1cccc(C(C)C)c1N1C(=O)c2ccc(O)cc2C1=O`, for which the AC50 was 90.2 µM (active).

`CC(C)CCCCCCOC(=O)c1ccc(C(=O)OCCCCCCC(C)C)c(C(=O)OCCCCCCC(C)C)c1`: the compound was classed as inactive.

Regarding `Fc1ccccc1[C@@H](F)COC1CCC(Nc2ncnc3[nH]ncc23)CC1` (stereo not given in full), the outcome was inactive.

As for `C[C@](N)(Cc1ccc(O)c(O)c1)C(=O)O`, the result was inactive.

For `CC[C@H]1OC(=O)[C@H](C)[C@@H](O[C@H]2C[C@@](C)(OC)[C@@H](O)[C@H](C)O2)[C@H](C)[C@@H](O[C@@H]2O[C@H](C)C[C@H](N(C)C)[C@H]2O)[C@](C)(O)C[C@@H](C)C(=O)[C@H](C)[C@@H](O)[C@]1(C)O`, the call was inactive.

Turning to `CC1=CC(=O)CC(C)(C)C1`, the compound was classed as inactive.

Turning to `On1ccccc1=S`, the outcome was inactive.

Take `C=CCCCCCCCCC(=O)O`: the call was inactive.

Regarding `CC/C(=C\C(=N/O)C(N)=O)C(C)[N+](=O)[O-]` (stereo not given), the outcome was inactive.

On to `O=C(OC[C@H]1O[C@@H](OC(=O)c2cc(O)c(O)c(OC(=O)c3cc(O)c(O)c(O)c3)c2)[C@H](OC(=O)c2cc(O)c(O)c(OC(=O)c3cc(O)c(O)c(O)c3)c2)[C@@H](OC(=O)c2cc(O)c(O)c(OC(=O)c3cc(O)c(O)c(O)c3)c2)[C@@H]1OC(=O)c1cc(O)c(O)c(OC(=O)c2cc(O)c(O)c(O)c2)c1)c1cc(O)c(O)c(OC(=O)c2cc(O)c(O)c(O)c2)c1`, for which the AC50 is 6.1 µM (active).

`CCOCCOCCOCCO`: the call was inactive.

As for `C1N2CN3CN1CN(C2)C3`, the compound was called inactive.

Consider `O=P(OC(CCl)CCl)(OC(CCl)CCl)OC(CCl)CCl`, for which the AC50 was 94.4 µM (active).

In the case of `O=c1[nH]c2ccc(S(=O)CCN3CCC(Cc4ccc(F)cc4)CC3)cc2o1` (stereo not given), the AC50 was 85.5 µM (active).

For the compound `CC(C)CC(C)(O)C#CC(C)(O)CC(C)C` (stereo not given), the result was inactive.

Consider `O=C1CCC(N2C(=O)c3ccccc3C2=O)C(=O)N1` (stereo not given), for which the outcome was inactive.

With `CC(C)CCCCCCCOC(=O)CCCCC(=O)OCCCCCCCC(C)C`, the outcome was inactive.

As to `COCCOCCOCCOC`, the outcome was inactive.

For the compound `O=C1OC(=O)C2C3C=CC(C3)C12` (stereo not given), the outcome was inactive.

`CC[C@H]1CC[C@H](NCc2cc3c(cc2OC)[C@H]2C[C@H]2C(=O)N3C)[C@H](c2ccccc2)N1`: the AC50 is 29.3 µM (active).

Consider `O=C(O)c1cc(N=Nc2ccc(S(=O)(=O)Nc3ccccn3)cc2)ccc1O`, for which the compound was classed as inactive.

In the case of `CCC(C)(C)C(=O)O[C@H]1C[C@@H](C)C=C2C=C[C@H](C)[C@H](CC[C@@H]3C[C@@H](O)CC(=O)O3)[C@H]21`, the AC50 was 25.4 µM (active).

For the compound `CCOC(=O)COc1ccc2c(c1)CC(NCC(O)c1cccc(Cl)c1)CC2` (stereo not given), the call was inactive.
